Reference: ChEMBL document CHEMBL1961873, “Compounds: GSK PKIS; Assays: Nanosyn kinase panel” (2012)

Assays:
[1] = target: Platelet-derived growth factor receptor beta (Homo sapiens) (UniProt P09619); conditions: at 1 µM;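 also: each value is a mean percent inhibition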
[2] = target: Tyrosine-protein kinase FRK (Homo sapiens) (UniProt P42685); conditions: at 0.1 µM
[3] = target: Tyrosine-protein kinase FRK (Homo sapiens) (UniProt P42685); conditions: at 1 µM
[4] = target: Protein-tyrosine kinase 2-beta (Homo sapiens) (UniProt Q14289); conditions: at 0.1 µM
[5] = target: Protein-tyrosine kinase 2-beta (Homo sapiens) (UniProt Q14289); conditions: at 1 µM
[6] = target: Proto-oncogene tyrosine-protein kinase receptor Ret (Homo sapiens) (UniProt P07949); conditions: at 0.1 µM
[7] = target: Proto-oncogene tyrosine-protein kinase receptor Ret (Homo sapiens) (UniProt P07949); conditions: at 1 µM
[8] = system: Proto-oncogene tyrosine-protein kinase receptor Ret (Homo sapiens), P07949 [V804L]; conditions: at 0.1 µM
[9] = system: Proto-oncogene tyrosine-protein kinase receptor Ret (Homo sapiens), P07949 [V804L]; conditions: at 1 µM
[10] = system: Proto-oncogene tyrosine-protein kinase receptor Ret (Homo sapiens), P07949 [Y791F]; conditions: at 0.1 µM
[11] = system: Proto-oncogene tyrosine-protein kinase receptor Ret (Homo sapiens), P07949 [Y791F]; conditions: at 1 µM
[12] = target: Macrophage-stimulating protein receptor (Homo sapiens) (UniProt Q04912); conditions: at 0.1 µM
[13] = target: Macrophage-stimulating protein receptor (Homo sapiens) (UniProt Q04912); conditions: at 1 µM
[14] = target: Proto-oncogene tyrosine-protein kinase ROS (Homo sapiens) (UniProt P08922); conditions: at 0.1 µM
[15] = target: Proto-oncogene tyrosine-protein kinase ROS (Homo sapiens) (UniProt P08922); conditions: at 1 µM
[16] = target: Proto-oncogene tyrosine-protein kinase Src (Homo sapiens) (UniProt P12931); conditions: at 0.1 µM
[17] = target: Proto-oncogene tyrosine-protein kinase Src (Homo sapiens) (UniProt P12931); conditions: at 1 µM
[18] = target: Tyrosine-protein kinase Srms (Homo sapiens) (UniProt Q9H3Y6); conditions: at 0.1 µM
[19] = target: Tyrosine-protein kinase Srms (Homo sapiens) (UniProt Q9H3Y6); conditions: at 1 µM
[20] = target: Tyrosine-protein kinase SYK (Homo sapiens) (UniProt P43405); conditions: at 0.1 µM;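 also: reported percentages are mean inhibition values for SYK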

Chain of Tyrosine-protein kinase Srms (Homo sapiens) (Q9H3Y6 whole entry): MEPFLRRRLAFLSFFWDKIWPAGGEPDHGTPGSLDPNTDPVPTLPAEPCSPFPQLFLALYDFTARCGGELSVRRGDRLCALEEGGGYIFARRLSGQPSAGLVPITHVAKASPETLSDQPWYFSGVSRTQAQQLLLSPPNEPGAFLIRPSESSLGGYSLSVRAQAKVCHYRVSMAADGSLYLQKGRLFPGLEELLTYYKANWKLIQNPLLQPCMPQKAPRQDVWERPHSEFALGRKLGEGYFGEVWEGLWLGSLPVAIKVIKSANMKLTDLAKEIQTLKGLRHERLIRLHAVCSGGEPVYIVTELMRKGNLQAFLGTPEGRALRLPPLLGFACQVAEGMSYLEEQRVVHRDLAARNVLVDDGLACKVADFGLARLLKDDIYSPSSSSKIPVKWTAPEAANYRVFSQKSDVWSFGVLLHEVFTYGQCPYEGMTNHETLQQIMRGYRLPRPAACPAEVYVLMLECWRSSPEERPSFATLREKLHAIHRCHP
Chain of Proto-oncogene tyrosine-protein kinase Src (Homo sapiens) (P12931 2-536 limits assumed): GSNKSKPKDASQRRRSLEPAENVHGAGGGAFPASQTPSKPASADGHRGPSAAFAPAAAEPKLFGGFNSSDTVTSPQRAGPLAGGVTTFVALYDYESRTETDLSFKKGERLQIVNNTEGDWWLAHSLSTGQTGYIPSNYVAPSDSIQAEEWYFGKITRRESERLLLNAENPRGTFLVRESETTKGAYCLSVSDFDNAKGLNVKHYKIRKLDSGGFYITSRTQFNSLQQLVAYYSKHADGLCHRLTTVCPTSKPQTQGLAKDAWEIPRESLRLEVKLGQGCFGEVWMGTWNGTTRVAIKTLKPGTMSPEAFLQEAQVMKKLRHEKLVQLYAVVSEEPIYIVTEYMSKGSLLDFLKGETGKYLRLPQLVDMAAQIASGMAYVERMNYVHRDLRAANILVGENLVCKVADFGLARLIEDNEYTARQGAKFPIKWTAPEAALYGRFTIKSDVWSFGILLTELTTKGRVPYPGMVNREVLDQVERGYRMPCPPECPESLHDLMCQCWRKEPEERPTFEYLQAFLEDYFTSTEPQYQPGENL
Chain of Protein-tyrosine kinase 2-beta (Homo sapiens) (Q14289 whole entry, looked up): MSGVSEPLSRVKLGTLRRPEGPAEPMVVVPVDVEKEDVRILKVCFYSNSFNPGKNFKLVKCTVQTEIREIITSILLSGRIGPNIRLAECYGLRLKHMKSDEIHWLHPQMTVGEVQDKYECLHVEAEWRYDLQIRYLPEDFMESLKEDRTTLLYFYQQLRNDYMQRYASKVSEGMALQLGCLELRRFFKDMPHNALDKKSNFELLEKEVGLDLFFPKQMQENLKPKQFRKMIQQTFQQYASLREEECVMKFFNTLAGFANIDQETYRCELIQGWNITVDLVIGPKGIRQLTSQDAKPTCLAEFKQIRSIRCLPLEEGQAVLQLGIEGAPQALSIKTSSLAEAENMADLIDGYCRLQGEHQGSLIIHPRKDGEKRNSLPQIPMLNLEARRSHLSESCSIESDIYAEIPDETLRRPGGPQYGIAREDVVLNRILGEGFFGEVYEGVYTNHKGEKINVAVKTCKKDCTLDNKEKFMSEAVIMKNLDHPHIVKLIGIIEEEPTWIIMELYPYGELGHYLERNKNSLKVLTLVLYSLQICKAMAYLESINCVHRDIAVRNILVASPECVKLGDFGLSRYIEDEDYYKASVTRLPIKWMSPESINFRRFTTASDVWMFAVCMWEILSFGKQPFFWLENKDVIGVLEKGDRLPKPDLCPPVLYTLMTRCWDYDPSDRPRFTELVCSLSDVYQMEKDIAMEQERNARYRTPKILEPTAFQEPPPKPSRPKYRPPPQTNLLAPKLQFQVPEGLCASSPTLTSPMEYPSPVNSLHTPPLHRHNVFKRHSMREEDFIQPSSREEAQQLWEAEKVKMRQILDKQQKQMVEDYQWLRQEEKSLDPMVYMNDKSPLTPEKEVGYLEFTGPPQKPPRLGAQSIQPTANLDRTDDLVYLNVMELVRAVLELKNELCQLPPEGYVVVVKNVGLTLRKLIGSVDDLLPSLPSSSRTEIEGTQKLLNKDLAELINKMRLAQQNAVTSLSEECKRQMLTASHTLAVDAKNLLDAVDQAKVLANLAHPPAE
Chain of Tyrosine-protein kinase FRK (Homo sapiens) (P42685 whole entry): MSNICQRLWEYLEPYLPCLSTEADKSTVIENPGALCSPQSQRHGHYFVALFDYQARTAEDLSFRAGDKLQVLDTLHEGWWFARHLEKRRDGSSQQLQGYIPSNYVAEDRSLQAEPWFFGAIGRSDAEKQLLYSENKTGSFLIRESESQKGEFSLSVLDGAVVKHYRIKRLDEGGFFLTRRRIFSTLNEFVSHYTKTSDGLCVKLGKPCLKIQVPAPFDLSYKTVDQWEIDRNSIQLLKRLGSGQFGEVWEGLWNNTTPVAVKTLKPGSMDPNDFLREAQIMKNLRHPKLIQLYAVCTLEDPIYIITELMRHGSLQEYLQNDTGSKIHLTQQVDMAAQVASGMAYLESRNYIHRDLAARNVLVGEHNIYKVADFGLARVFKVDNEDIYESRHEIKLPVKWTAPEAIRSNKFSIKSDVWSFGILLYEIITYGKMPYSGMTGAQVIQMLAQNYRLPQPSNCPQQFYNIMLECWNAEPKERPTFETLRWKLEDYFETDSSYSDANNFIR
Chain of Proto-oncogene tyrosine-protein kinase receptor Ret (Homo sapiens), P07949 [Y791F] (P07949 whole entry Y791F): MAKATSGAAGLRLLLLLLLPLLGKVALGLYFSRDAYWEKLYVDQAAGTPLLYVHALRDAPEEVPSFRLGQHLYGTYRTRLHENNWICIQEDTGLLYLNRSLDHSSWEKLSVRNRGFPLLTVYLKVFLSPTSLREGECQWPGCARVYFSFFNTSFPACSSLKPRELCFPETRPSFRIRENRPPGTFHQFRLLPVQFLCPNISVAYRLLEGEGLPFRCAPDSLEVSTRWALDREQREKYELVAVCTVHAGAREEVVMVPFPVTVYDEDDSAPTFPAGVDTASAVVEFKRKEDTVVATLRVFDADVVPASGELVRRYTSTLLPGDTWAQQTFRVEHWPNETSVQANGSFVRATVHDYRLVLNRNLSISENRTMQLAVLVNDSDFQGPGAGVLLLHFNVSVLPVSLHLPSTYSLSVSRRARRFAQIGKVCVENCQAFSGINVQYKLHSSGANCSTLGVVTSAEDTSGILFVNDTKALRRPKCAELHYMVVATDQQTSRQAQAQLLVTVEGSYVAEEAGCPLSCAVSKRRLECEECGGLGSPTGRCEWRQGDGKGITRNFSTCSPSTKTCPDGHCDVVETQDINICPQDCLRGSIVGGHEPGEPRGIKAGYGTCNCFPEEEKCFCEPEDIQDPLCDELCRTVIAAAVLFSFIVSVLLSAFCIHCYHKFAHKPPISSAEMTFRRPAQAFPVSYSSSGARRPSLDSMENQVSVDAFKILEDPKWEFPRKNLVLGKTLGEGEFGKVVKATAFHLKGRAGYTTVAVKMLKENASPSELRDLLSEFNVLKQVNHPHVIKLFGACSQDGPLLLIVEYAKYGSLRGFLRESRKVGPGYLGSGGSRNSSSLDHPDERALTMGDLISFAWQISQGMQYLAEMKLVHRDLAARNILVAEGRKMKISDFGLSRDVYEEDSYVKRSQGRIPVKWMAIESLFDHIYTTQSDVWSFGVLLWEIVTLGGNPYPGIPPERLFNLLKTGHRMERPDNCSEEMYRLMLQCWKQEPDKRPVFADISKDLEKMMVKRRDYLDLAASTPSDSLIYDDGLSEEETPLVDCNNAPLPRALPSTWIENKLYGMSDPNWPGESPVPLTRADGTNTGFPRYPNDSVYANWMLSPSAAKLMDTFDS
Chain of Proto-oncogene tyrosine-protein kinase receptor Ret (Homo sapiens), P07949 [V804L] (P07949 whole entry V804L): as the sequence (P07949 whole entry Y791F) above, with F791Y, V804L counted along it
Chain of Proto-oncogene tyrosine-protein kinase receptor Ret (Homo sapiens) (P07949 whole entry): as the sequence (P07949 whole entry Y791F) above, with F791Y counted along it
Chain of Platelet-derived growth factor receptor beta (Homo sapiens) (P09619 whole entry): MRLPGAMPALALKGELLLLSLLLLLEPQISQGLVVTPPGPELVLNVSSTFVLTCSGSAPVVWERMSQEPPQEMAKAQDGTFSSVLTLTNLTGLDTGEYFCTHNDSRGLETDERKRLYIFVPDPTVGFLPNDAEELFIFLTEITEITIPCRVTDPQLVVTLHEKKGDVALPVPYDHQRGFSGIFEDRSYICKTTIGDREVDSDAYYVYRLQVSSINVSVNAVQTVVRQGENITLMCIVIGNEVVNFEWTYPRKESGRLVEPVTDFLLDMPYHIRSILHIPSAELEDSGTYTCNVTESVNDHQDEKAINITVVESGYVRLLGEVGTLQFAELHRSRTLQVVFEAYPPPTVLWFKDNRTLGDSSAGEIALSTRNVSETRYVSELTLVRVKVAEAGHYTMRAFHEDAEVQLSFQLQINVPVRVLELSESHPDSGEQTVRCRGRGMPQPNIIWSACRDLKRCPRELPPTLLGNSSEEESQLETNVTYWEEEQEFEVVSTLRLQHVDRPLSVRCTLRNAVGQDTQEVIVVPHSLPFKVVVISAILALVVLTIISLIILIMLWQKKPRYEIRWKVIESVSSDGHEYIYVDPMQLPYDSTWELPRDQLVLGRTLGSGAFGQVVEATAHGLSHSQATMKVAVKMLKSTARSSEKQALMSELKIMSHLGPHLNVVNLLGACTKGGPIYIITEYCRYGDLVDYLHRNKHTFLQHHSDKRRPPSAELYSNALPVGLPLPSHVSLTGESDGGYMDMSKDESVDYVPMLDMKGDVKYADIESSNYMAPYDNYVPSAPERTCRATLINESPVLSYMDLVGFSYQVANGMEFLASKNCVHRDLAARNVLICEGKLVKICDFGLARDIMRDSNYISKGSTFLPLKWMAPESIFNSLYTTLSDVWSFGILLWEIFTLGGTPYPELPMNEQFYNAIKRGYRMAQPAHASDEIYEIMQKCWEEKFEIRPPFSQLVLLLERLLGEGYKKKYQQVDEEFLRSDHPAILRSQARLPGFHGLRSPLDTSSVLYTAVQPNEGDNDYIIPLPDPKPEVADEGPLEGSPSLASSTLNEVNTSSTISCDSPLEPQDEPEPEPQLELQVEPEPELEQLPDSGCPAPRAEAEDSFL

Compound | inhibition [1] [%] | inhibition [2] [%] | inhibition [3] [%] | inhibition [4] [%] | inhibition [5] [%] | inhibition [6] [%] | inhibition [7] [%] | inhibition [8] [%] | inhibition [9] [%] | inhibition [10] [%] | inhibition [11] [%] | inhibition [12] [%] | inhibition [13] [%] | inhibition [14] [%] | inhibition [15] [%] | inhibition [16] [%] | inhibition [17] [%] | inhibition [18] [%] | inhibition [19] [%] | inhibition [20] [%]
Cc1ccc2c(-c3ccnc(Nc4ccccc4)n3)c(-c3ccc(F)cc3)nn2n1 | 68.1 | 3.09 | 14.2 | 15.2 | 47.5 | 14.8 | 46.6 | 1.27 | 0.44 | 14.7 | 50.7 | 0.11 | 3.58 | 2.77 | 5.97 | 15.3 | 63.2 | 1.58 | 9.73 | -2.66
COc1cccc(-n2ncc3c(N/N=C/c4ccc(F)cc4)ncnc32)c1 | 45.3 | 4.95 | 1.58 | 8.88 | 13.6 | 5.24 | 14.9 | 2.47 | 7.65 | 1.26 | 18.6 | 3.4 | 13.7 | 3.85 | 8.02 | 14.6 | 49.2 | -1.01 | 3.9 | -4.34
COc1ccc2[nH]c3c4[nH]c5ccc(OC)cc5c4c4c(c3c2c1)C(=O)NC4=O | 85.1 | -0.26 | 0.68 | 29.5 | 80.6 | 40.5 | 77.3 | 71 | 82.1 | 44.8 | 67.3 | 6.28 | 16.9 | 55.8 | 79.1 | -1.01 | 20.4 | 3.34 | 15.6 | -7.81
CCc1nn2ncccc2c1-c1ccnc(NC2CC2)n1 | 13.8 | 1.9 | 1.77 | -3.19 | 2.45 | 3.64 | 2.46 | 3.6 | 2.94 | 5.5 | 6.92 | 6.26 | 6.01 | 4.86 | 5.32 | 6.38 | 7.08 | 1.77 | 1.02 | 0.63
Nc1nc(-c2ccc(F)cc2)c(-c2ccc3ncccc3n2)s1 | 42.9 | 2.59 | 2.66 | 10 | 14.3 | 8.56 | 14.8 | 4.68 | 7.83 | 7.45 | 14 | -8.7 | 7.82 | 4.44 | 15.8 | -1.89 | 14.2 | 0.67 | 3.74 | -1.32
CNC(=O)c1cncc(/C=C/c2ccccc2Cl)c1 | 20 | 0.04 | 0.05 | -1.7 | -0.21 | 4.56 | 7.64 | 0.9 | 10 | 0.47 | 22.8 | 2.22 | 7.21 | -2.16 | 2.7 | 10.1 | 7.14 | 1.76 | 3.3 | 7.26
CN1CCC(n2cnc(-c3ccc(F)cc3)c2-c2ccnc(Nc3ccccc3)n2)CC1 | 44.7 | 0.85 | 1.83 | 4.25 | 5.64 | 6.59 | 18.3 | 4.17 | 7.13 | 7.03 | 36.2 | 2.65 | 4 | 1.54 | 4 | 9.92 | 11.8 | 1.77 | 3.09 | 1.08
CCOc1ccc2c(-c3ccnc(Nc4cccc(C(F)(F)F)c4)n3)cnn2n1 | 20.5 | 2.02 | 0.63 | -2 | 3.33 | 0.9 | 5.18 | 5.38 | 6.22 | 7.78 | 12.4 | 4.92 | -3.11 | 2.05 | 15 | 4.83 | 3.76 | -3.13 | -1.56 | -1.67
O=C(Nc1n[nH]c2cc(-c3ccc(F)cc3)ccc12)C1CC1 | 7.77 | 1.74 | 2.21 | 9.12 | 9.39 | 2.79 | 3.73 | 2.36 | 3.06 | 4.2 | 2.03 | 3.73 | 1.45 | 4.52 | 6.57 | 0.9 | 6.35 | -1.28 | -0.73 | -3.9
CCCN1CCC(c2ccc(Nc3nc(Nc4cc(F)ccc4C(N)=O)c4cc[nH]c4n3)c(OC)c2)CC1 | 54.5 | 4.23 | 19.3 | 94.9 | 96.8 | 9.07 | 28.1 | 9.84 | 51.4 | 10 | 35.8 | 8.19 | 8.86 | 60.7 | 81.3 | -0.59 | 15.3 | 1.02 | 14.8 | -9.2
NC(=O)c1sc(-n2cnc3ccc(C(F)(F)F)cc32)cc1OCc1ccccc1Br | 7.98 | 2.51 | 2.35 | 9.64 | 12.8 | 1.18 | 4.33 | 2.41 | 3.36 | 3.67 | 11.1 | 4.35 | 5.41 | 3.4 | 9.36 | 1.66 | 10.1 | -1.61 | -2.09 | -5.63
Fc1cccc(COc2ccc(Nc3ncnc4sc(-c5ccco5)cc34)cc2Cl)c1 | 15 | 4.23 | 3.25 | 6.41 | 5.02 | 3.58 | 5.02 | 5.96 | 11.1 | 8.01 | 6.83 | -0.84 | 3.24 | 1.53 | 8.29 | 7.3 | 6.58 | -3.52 | -1.36 | -3.2
CCn1c(-c2nonc2N)nc2c(C#CC(C)(C)O)ncc(OC3CCNCC3)c21 | 41.1 | 0.94 | 2.25 | 6.98 | 45.3 | 4.43 | 10.3 | 1.1 | 4.05 | 1.51 | 17.1 | -2.24 | 0.48 | 7.34 | 6.9 | 7.32 | 11.4 | 0.02 | 1.37 | 2.08
CC(C)(CO)CNC(=O)c1ccc2c(c1)/C(=N/Nc1ccc(S(N)(=O)=O)cc1)C(=O)N2 | 72.3 | -0.08 | -0.01 | -4.01 | 18.8 | 9.94 | 49.1 | 33.5 | 72.5 | 13.8 | 56.3 | 3.52 | 2.41 | 0.74 | 3.7 | 5.77 | 34.2 | -0.93 | 0.39 | 0.61
COc1ccc(-c2oc3ncnc(N)c3c2-c2ccc(NC(=O)Nc3cc(C(F)(F)F)ccc3F)cc2)cc1 | 80.4 | 11.5 | 65 | 18.8 | 91 | 89 | 93.6 | 69.5 | 87.8 | 74.4 | 94.7 | 4.83 | 21.8 | 32.7 | 81.2 | 43.1 | 91.1 | 1.78 | 8.83 | -0.9
Fc1ccc(-c2nn3ccccc3c2-c2ccncc2)cc1 | 12.7 | 0.42 | 1.58 | 3.99 | 4.06 | 1.59 | 5.12 | 0.36 | 1.74 | 4.32 | 7.11 | 3.62 | 3.94 | 1.35 | 3.41 | -0.8 | 5 | -1.74 | 0.28 | 2.26
CC1=C(C(=O)Nc2cc(Cl)c3[nH]ncc3c2)C(c2ccc(C(F)(F)F)cc2)CC(=O)N1 (stereo not given) | 3.69 | 3.64 | 7.85 | 5.71 | 9.35 | 4.22 | 15.2 | 4.98 | 33.3 | 2.42 | 18.1 | 13.4 | 11.4 | 4.57 | 6.5 | 1.84 | 30.8 | -1.35 | 3.11 | -2.63
c1cc(-c2cnn3nc(N4CCOCC4)ccc23)nc(NC2CC2)n1 | 51.7 | 1.71 | 1.99 | 15.8 | 15.4 | 5.62 | 15.6 | 3.15 | 8.37 | 6.04 | 16.2 | -1.82 | 1.76 | 5.66 | 23.7 | 10.1 | 8.4 | 0.68 | -0.4 | 3.54
COc1cc(Nc2nccc(Nc3ccc4c(C)n[nH]c4c3)n2)cc(OC)c1OC | 87.5 | 1.94 | 11.5 | 25.2 | 84.3 | 51.1 | 84 | 25.3 | 68.7 | 57.5 | 82.4 | 6.16 | 34.4 | 40.6 | 70 | 68.4 | 92.1 | 4.33 | 12.6 | -1.75
c1ccc(COc2ccc(Nc3ncnc4ccc(-c5ccco5)cc34)cc2)cc1 | 0.57 | -0.18 | 0.89 | -2.12 | 1.9 | 1.71 | 2.96 | 1.93 | 2.59 | 1.88 | 1.21 | 4.01 | 7.76 | 2.59 | 3.28 | 0.54 | 1.64 | 0.68 | 0.99 | -0.45
Clc1ccc(-c2nn3ncccc3c2-c2ccnc(Nc3ccccc3)n2)cc1 | 39.4 | 0.95 | 3.48 | 7.96 | 14.7 | 8.76 | 42 | 4.29 | 4.92 | 9.6 | 42.2 | -2.2 | 4.63 | 4.17 | 9.1 | 6.5 | 39.3 | 1.99 | 5.97 | -4.66
N#Cc1c(NC(=O)c2ccc(F)cc2)sc2c1CCCC2 | 5.64 | 0.6 | 1.01 | 1 | 1.23 | 0.59 | -0.03 | 1.83 | 2.29 | 1.07 | 7.62 | 1.04 | 2.12 | 0.38 | 4.13 | 4.79 | 1.56 | -1.11 | -0.62 | -2.1
CCCN(CCS(C)(=O)=O)Cc1ccc(-c2ccc3ncnc(Nc4ccc(OCc5cccc(F)c5)c(Cl)c4)c3c2)o1 | 8.69 | 0.49 | 2.46 | 3.28 | -1.09 | 4.68 | 7.59 | 1.01 | 5.01 | 2.4 | 2.22 | 2.96 | 4.1 | 2.72 | 6.67 | 3.8 | 6.22 | 1.1 | 2.29 | -1.64
CC(C)COC(=O)c1ccc2c(c1)/C(=C/Nc1ccc(S(N)(=O)=O)cc1)C(=O)N2 | 86 | -0.58 | 1.92 | 2.4 | 16.5 | 34 | 78 | 54.5 | 82.4 | 25.2 | 69.9 | -0.4 | 16.7 | 1.71 | 15.3 | 2.28 | 39.5 | 5.32 | 3.32 | 4.14
COc1ccc(-c2nn3ncccc3c2-c2ccnc(Nc3ccc4c(c3)OCCO4)n2)cc1 | 20.6 | 0.87 | 3.44 | -3.39 | 10.2 | 8.94 | 47.3 | 3.01 | 3.4 | 11.7 | 56.2 | -3.38 | 8.88 | 6.79 | 21.9 | 7.57 | 51.7 | 0.02 | 0.99 | 1.19
CCn1c(-c2nonc2N)nc2ccccc21 | 5.69 | 0.05 | 1.69 | 4.43 | 7.84 | 1.65 | 3.15 | 2.56 | 0.52 | 4.13 | 3.18 | 1.17 | 2.21 | 9.11 | 15.9 | 11.4 | 6.84 | 1.09 | 2.1 | 0.68
